Source: PubChem BioAssay (several laboratories)
HSF1 inhib – HSF1 inhibition; NIH3T3-HGL HSE-luciferase, MG132-induced, luminescence 8 h; hits give low values; activity change, negative = inhibition, % at 7.5 µM (by protocol); hit rate 0.77% among 300,000; AID 2098;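 active means more than half of replicate wells show activity change below -50%, luminescence cut by over half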;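 further: luciferase reports HSF-1 transcriptional activity via heat shock element; 0% = median of DMSO wells and -100% = zero luminescence signal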
Dyrk1A ADPGlo – blocks rat Dyrk1A kinase activity; ADP-Glo luminescence, NFATc1 peptide; hit rate 0.43% among 310,000; Q63470; AID 504441; inhibition, % at 12.5 µM; in the data active means inhibition above about 50%;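 further: plate controls were vehicle with enzyme for no effect and no enzyme for full effect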
GC-B act – GC-B (human) receptor activation | activation, % at 10 µM | P20594 | hit rate 0.11% among 370,000 | HEK293-GC-B cells, CNP EC30, cGMP TR-FRET; 0% at EC30 CNP, 100% saturating CNP;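 active means activation at 10 µM reaching about 35% in either raw or pattern-adjusted values, limit read from the data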
Target sequence (P20594 whole entry, looked up): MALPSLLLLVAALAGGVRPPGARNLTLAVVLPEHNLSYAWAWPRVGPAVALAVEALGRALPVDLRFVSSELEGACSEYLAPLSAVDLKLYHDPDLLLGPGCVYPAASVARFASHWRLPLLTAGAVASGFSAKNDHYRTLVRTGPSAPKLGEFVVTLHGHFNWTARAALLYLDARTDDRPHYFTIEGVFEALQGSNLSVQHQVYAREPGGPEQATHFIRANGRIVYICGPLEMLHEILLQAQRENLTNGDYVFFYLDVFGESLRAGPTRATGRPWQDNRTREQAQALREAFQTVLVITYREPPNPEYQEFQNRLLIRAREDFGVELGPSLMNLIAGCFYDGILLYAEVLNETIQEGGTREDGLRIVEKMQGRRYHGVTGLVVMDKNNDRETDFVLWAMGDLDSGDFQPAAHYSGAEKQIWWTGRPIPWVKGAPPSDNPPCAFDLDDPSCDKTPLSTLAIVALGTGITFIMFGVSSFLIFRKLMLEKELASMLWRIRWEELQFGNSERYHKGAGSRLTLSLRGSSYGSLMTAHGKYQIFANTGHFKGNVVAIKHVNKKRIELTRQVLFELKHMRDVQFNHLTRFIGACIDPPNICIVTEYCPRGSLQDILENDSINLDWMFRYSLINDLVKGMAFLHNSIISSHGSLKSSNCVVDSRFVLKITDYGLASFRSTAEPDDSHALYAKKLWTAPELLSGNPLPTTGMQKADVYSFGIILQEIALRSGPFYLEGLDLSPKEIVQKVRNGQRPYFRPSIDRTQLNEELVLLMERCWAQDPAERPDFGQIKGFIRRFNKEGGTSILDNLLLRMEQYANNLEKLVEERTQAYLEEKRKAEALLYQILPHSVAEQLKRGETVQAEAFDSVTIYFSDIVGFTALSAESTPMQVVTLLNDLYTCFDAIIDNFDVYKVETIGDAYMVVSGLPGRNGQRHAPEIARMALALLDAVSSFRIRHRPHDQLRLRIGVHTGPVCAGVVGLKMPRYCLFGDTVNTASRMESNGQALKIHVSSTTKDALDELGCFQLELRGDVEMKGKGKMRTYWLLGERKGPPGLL
HSF-1 act – increases HSF-1 driven luciferase reporter signal; NIH3T3-HGL HSF-1 luciferase reporter, MG132, 8 h; 100% = twice DMSO control signal; activation, % at 9 µM; hit rate 1.7% among 300,000; AID 504408;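 active means mean replicate activation of at least 50% with a set share of replicates each reaching 50%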;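 further: 0% = median of the neutral control wells and 100% = twice that signal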
aDG glyco up – alpha-DG glycosylation activation. Pro5-aDG cells, alpha-DG glycosylation AlphaScreen (IIH6); 0% Pro5, 100% B10-LARGE cell signal. activation, % at 10 µM. hit rate 0.22% among 360,000;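 active means activation of at least 8% versus controls, or a plate z-score of at least 8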;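 further: Pro5 are CHO cells carrying HIG-tagged alpha-DG that lacks glycosylation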
GC-A act – GC-A (human) enzyme activation | HEK293 GC-A cells, cGMP TR-FRET, EC30 ANP; 0% at EC30 ANP, 100% saturating ANP | hit rate 0.14% among 370,000 | activation, % at 10 µM | AID 1671463; in the data active means activation above about 40%
aDG conf – confirmation of alpha dystroglycan glycosylation activators | shares compounds with aDG glyco up | Pro5-aDG cells, alpha-DG glycosylation, IIH6 AlphaLISA; scaled to LARGE-overexpressing B10 cells as 100% | activation, % at 10 µM (by protocol) | hit rate 17% among 600;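 active means activation of at least 7% in one or more replicates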;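 further: cells exposed to compound for two days before detection; 0% = DMSO-treated Pro5 cells and 100% = DMSO-treated B10-LARGE cells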
* marks the source's active call; other numbers are inactive results; / = no result shown. Compounds with a hit are over-represented: about 2.5% of the library has one in this group of screens.

SMILES	HSF1 inhib	Dyrk1A ADPGlo	GC-B act	HSF-1 act	aDG glyco up	GC-A act	aDG conf
Cc1cccnc1CCNC(=O)CCc1nnc(CCc2ccccc2)o1	-4	/	-2	-17	3.3*	-1	1
Cc1ccccc1NS(=O)(=O)c1cccc(C(=O)Nc2cccc(C(=O)O)c2)c1	-3	-3	1	-18	0	3	/
OCC1CCCN(Cc2cn(Cc3ccccc3)nc2-c2cc3ccccc3o2)C1 (stereo unspecified)	10	5	-3	24	1	-4	/
CC[C@@]1(C(=O)OC)N[C@H](CN(C)C(=O)COC)[C@@H]2C(=O)N(C)C(=O)[C@@H]21	/	-5	-3	/	0	3	/
CCOC(=O)C1=C(c2ccccc2)NC(=O)NC1c1cc(Cl)c(O)c(OC)c1 (stereo unspecified)	-7	2	-17	-28	0	-42	/
Cc1cc(C)cc(SCc2noc(C(=O)NCCN(C)C)c2C(=O)NCCN(C)C)c1	14	6	0	42	7.2*	-1	1
N#C/C(=C\c1cccnc1)C(=O)Nc1ccc(S(N)(=O)=O)cc1	-35	2	-3	-51	0	2	/
N#Cc1ccsc1NC(=O)c1ccc2ncsc2c1	/	/	-5	/	15*	0	5.5*
C/C(=N\Nc1ncc(Cl)cc1Cl)c1ccc2c(c1)OCO2	/	-5	-3	/	13*	1	-1
O=C(O)CCC(=O)N1N=C(c2cccs2)CC1c1cccc([N+](=O)[O-])c1 (stereo unspecified)	-5	3	2	-12	0	-2	/
CN(CC(=O)Nc1cccc(F)c1)C(=O)c1ccc(N2C(=O)c3ccccc3C2=O)cc1	/	/	0	/	5.1*	-5	-1
COc1cc(CNC(=O)Nc2nc(C(N)Cc3ccc(Cl)cc3)cs2)cc(OC)c1OC (stereo unspecified)	/	/	-6	/	5.8*	-8	5.9*
CCCCN(C)CCNC(=O)c1cc(-c2cccnc2)nc2ccc(S(=O)(=O)N3CCC(C)CC3)cc12	0	0	3	-8	5.4*	-9	4.2*
CC(/C=N/NC(=O)NC1CCCCC1)=C\c1ccccc1	12	-2	-4	17	0	-4	/
COc1cc(/C=C/C(=O)Nc2nc3ccc(S(=O)(=O)NC(C)C)cc3s2)cc(OC)c1OC	1	-6	5	-11	8.2*	-5	6.1*
Cc1c(Cl)cccc1NC(=O)c1ncn[nH]1	-4	5	-1	-9	0	-2	/
O=C(COc1ccc(NS(=O)(=O)c2ccc(F)cc2)cc1)N1CCOCC1	-1	3	-2	-4	11*	-2	-1
CCCCC(=O)Nc1ccc(NC(=O)c2ccc([N+](=O)[O-])cc2Cl)cc1OC	-12	3	2	3	12*	2	-1
Cc1cc(C)n(-c2nc(NCCCN(C)C)c3c4c(sc3n2)CCCC4)n1	7	/	-6	3	2.7*	-4	11*
CCNc1nc(OCC)nc(N2CCC(Cc3ccccc3)CC2)n1	5	-6	3	-12	0	-1	/
Cc1ccc(S(=O)(=O)N(C)C)cc1NC(=O)COC(=O)Cc1ccccc1F	-5	4	6	-8	11*	0	0
COCCNC(=S)N/N=C(\C)c1ccc(O)cc1	5	-2	-4	7	7.4*	-5	0
O=C(CNC(=O)c1ccccc1)N/N=C/c1ccc([N+](=O)[O-])s1	22	-3	2	22	12*	-2	5.5*
Cc1ccc(NC(=O)CCNC(=O)c2ccco2)cc1	-1	0	3	6	0	-1	/
Cc1ccccc1N(C(=O)c1csnn1)C(C(=O)NC1CCCC1)c1ccncc1 (stereo unspecified)	14	-1	1	11	0	0	/
SMILES	HSF1 inhib	Dyrk1A ADPGlo	GC-B act	HSF-1 act	aDG glyco up	GC-A act	aDG conf
CCCS(=O)(=O)N1CCCC(C(=O)NCCN(CC)CC)C1 (stereo unspecified)	-13	5	8	-16	0	4	/
Cn1c(CC2C(=O)Nc3ccc(Br)cc32)nc2ccccc2c1=O (stereo unspecified)	-2	/	-11	-3	5.2*	-24	-1
CCOc1ccc(OCc2cccc(C(=O)N3CCCCCC3)c2)cc1	-35	1	-1	-40	1	1	/
COc1ccc(NC(=O)c2cccc(NC(=O)C3C4CC5OC(=O)C3C5C4)c2)c(OC)c1 (stereo unspecified)	-6	-4	-8	-7	0	-1	/
Nc1ccc(C(=O)N/N=C/c2cn(Cc3ccccc3F)c3ccccc23)cc1	-6	6	1	15	1	9	/
Cc1c(C(=O)N(Cc2ccc(Cl)cc2)C2CCS(=O)(=O)C2)oc2ccccc12 (stereo unspecified)	18	5	-18	17	2.3*	-41	-1
COc1ccc(-c2noc(CCC(=O)NCCCN3CCN(c4ccc(F)cc4)CC3)n2)cc1	6	-1	-1	19	2	5	/
COc1ccc(-c2nn(-c3ccccc3)cc2/C=C(/C#N)C(N)=O)cc1[N+](=O)[O-]	-14	-5	9	-21	0	3	/
CCc1c(C(=O)N/N=C/c2ccc(OCc3ccc(F)cc3)c(OC)c2)nnn1-c1nonc1N	34	-6	6	57*	3.5*	3	2
Clc1ccccc1Nc1nc(NCc2ccccc2)nc2ccsc12	/	/	22	/	6.4*	8	0
COc1ccc(CCNC(=O)[C@@H](NC(=O)N2CCn3c2nc2ccccc23)C(C)C)cc1OC	8	/	1	26	0	3	/
COc1ccc(/C(CC2(O)C(=O)Nc3ccccc32)=N\O)cc1 (stereo unspecified)	3	-7	1	0	6.6*	4	1
O=C(Nc1nc(-c2ccccc2)cs1)c1ccco1	21	12	-2	14	0	3	/
O=C1NCCCC1C(=O)N/N=C/c1ccc([N+](=O)[O-])cc1 (stereo unspecified)	3	/	2	9	0	2	/
Cn1nnnc1Sc1ncnc2scc(-c3ccc(Br)cc3)c12	/	/	3	/	0	2	/
CC1C(=O)N(Cc2cn(CCC3OCCCO3)nn2)CCS(=O)(=O)N1Cc1ccc(-c2ccccc2)cc1 (stereo unspecified)	/	/	1	/	0	16	/
CCCCOc1ccc(C(=O)Nc2cccc(C)n2)cc1	31	10	-3	57*	6.3*	-3	-1
Cc1c(/C=C/C(=O)c2ccccc2)cnn1C	12	12	0	-5	0	1	/
CNC(=O)NC(=O)CSc1cccc(C(F)(F)F)c1	5	2	-3	28	0	3	/
COc1ccc2c(Cl)c(-c3nnc(SCC(=O)c4ccccc4)n3C)sc2c1	5	0	9	11	4.3*	2	1
CC(=O)c1ccc(N2CCC(c3cc(-c4ccc(Cl)cc4Cl)n[nH]3)CC2)c([N+](=O)[O-])c1	-6	-4	-11	7	8.8*	0	6
